39 molecules from the supplement of paper PMC9446081 can be followed below.

The whole screen tested about 39,000 compounds, of which about 220 (0.56%) showed activity. Shown is part of a subset that was picked to be rich in actives.
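Note: Wild-type cells incubated without shaking, value is the mean of two biological replicates.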

This experiment deals with Escherichia coli K-12 BW25113. Briefly: relative growth (OD600 normalised to plate interquartile mean) (fraction); higher = less growth inhibition, active = 0.2 or less. Conditions: 50 µM; LB; incubation time: overnight (16-24 h).
Take `CN[C@@H]1[C@H](O)[C@H](NC)[C@H]2O[C@@]3(O)C(=O)C[C@@H](C)O[C@H]3O[C@@H]2[C@H]1O`: the relative growth was 0.0458 (active).

With `CC=CC1=C(C(=O)O)N2C(=O)C(NC(=O)C(N)c3ccc(O)cc3)C2SC1` (centres undefined), the relative growth is 1.08 (inactive).

As to `C[C@@H]1CN([C@H](C)CO)C(=O)c2cc(NC(=O)Nc3cccc4ccccc34)ccc2O[C@@H]1CN(C)C(=O)NC1CCCCC1`, the relative growth was 1 (inactive).

In the case of `CN(C)CCC=C1c2ccccc2CCc2ccccc21.Cl`, the relative growth was 0.976 (inactive).

With `CCC(CC)c1ccc(O)cc1`, the relative growth is 0.994 (inactive).

For the molecule `C[C@@H]1CN([C@H](C)CO)C(=O)CCCn2cc(nn2)CO[C@H]1CN(C)C(=O)C1CC1`, the relative growth was 1.02 (inactive).

For `N=c1sccn1CC(=O)O`, the relative growth was 1.04 (inactive).

As to `C[C@@H]1CN([C@H](C)CO)C(=O)c2cc(NC(=O)Nc3ccc(C(F)(F)F)cc3)ccc2O[C@@H]1CN(C)Cc1ccc(-c2ccccc2)cc1`, the relative growth was 0.996 (inactive).

`Cc1cn([C@H]2CC[C@@H](CO)O2)c(=O)[nH]c1=O`: the relative growth is 0.531 (inactive).

As for `O=C([O-])C1=C(CSc2nnnn2CS(=O)(=O)[O-])CSC2C(NC(=O)C(O)c3ccccc3)C(=O)N12.[Na+].[Na+]` (centres undefined), the relative growth was 0.044 (active).

Take `CO/N=C(\C(=O)N[C@@H]1C(=O)N2C(C(=O)O)=C(C[N+]3(C)CCCC3)CS[C@H]12)c1csc(N)n1`: the relative growth was 0.0339 (active).

For the molecule `CC1(C)S[C@H]2[C@@H](NC(=O)[C@@H](N)c3ccccc3)C(=O)N2[C@@H]1C(=O)O`, the relative growth was 1.01 (inactive).

Turning to `CN1C(=O)c2cc(NC(=O)c3cccs3)ccc2OC[C@@H]2O[C@H](CC(=O)NCCN3CCCCC3)CC[C@H]21`, the relative growth was 1.02 (inactive).

As to `C[C@H]1CN([C@@H](C)CO)C(=O)c2cc(NC(=O)Cc3ccccc3)ccc2O[C@@H]1CN(C)S(=O)(=O)c1cccs1`, the relative growth was 0.993 (inactive).

Turning to `C[C@@H]1CN([C@@H](C)CO)C(=O)c2cc(NC(=O)Nc3ccc(C(F)(F)F)cc3)ccc2O[C@@H]1CN(C)S(=O)(=O)c1ccc(Cl)cc1`, the relative growth is 1.04 (inactive).

In the case of `CO[C@H]1CN(C)C(=O)c2cc(NS(=O)(=O)CC(F)(F)F)ccc2OC[C@@H](C)N(Cc2nccs2)C[C@@H]1C`, the relative growth is 0.962 (inactive).

In the case of `C[C@H](CO)N1C[C@H](C)[C@@H](CN(C)C(=O)Nc2cccc3ccccc23)OCCCC[C@H](C)Oc2ccc(NS(C)(=O)=O)cc2C1=O`, the relative growth is 1.01 (inactive).

On to `C[C@@H]1CN([C@@H](C)CO)C(=O)c2cc(NC(=O)Nc3ccc(F)cc3)ccc2O[C@@H](C)CCCCO[C@@H]1CN(C)Cc1ccncc1`, for which the relative growth was 0.93 (inactive).

`C[C@H](CO)N1C[C@H](C)[C@@H](CN(C)S(=O)(=O)c2ccc(F)cc2)Oc2ccc(NC(=O)c3ccncc3)cc2CC1=O`: the relative growth is 0.989 (inactive).

Take `C[C@@H]1CN([C@H](C)CO)C(=O)c2cc(NC(=O)NC3CCCCC3)ccc2O[C@@H](C)CCCCO[C@H]1CN(C)Cc1ccncc1`: the relative growth was 1.02 (inactive).

`Nc1nc(/C(=C/CC(=O)O)C(=O)N[C@@H]2C(=O)N3C(C(=O)O)=CCS[C@H]23)cs1`: the relative growth is 1.01 (inactive).

Take `CC(C)(ON=C(C(=O)NC1C(=O)N2C(C(=O)[O-])=C(C[n+]3ccccc3)CSC12)c1csc(N)n1)C(=O)O` (centres undefined): the relative growth was 0.0511 (active).

For `CCOC(=O)CCC(=O)OC1C(OC2C(C)C(OC3CC(C)(OC)C(O)C(C)O3)C(C)C(=O)OC(CC)C(C)(O)C(O)C(C)C(=O)C(C)CC2(C)O)OC(C)CC1N(C)C` (centres undefined), the relative growth was 0.709 (inactive).

`CNC1C(OC2C(OC3C(O)C(O)C(NC(=N)N)C(O)C3NC(=N)N)OC(C)C2(O)C=O)OC(CO)C(O)C1O.O=S(=O)(O)O` (centres undefined) [STREPTOMYCIN SULFATE [5mM; 10% aq DMSO + 5mM ethanolamine]]: the relative growth was 1.11 (inactive).

Regarding `CC1=C(/C=C/C(C)=C/C=C/C(C)=C/C(=O)O)C(C)(C)CCC1`, the relative growth was 0.987 (inactive).

With `CC[C@H]1OC(=O)[C@H](C)[C@@H](O[C@H]2C[C@@](C)(OC)[C@@H](O)[C@H](C)O2)[C@H](C)[C@@H](O[C@@H]2O[C@H](C)C[C@H](N(C)C)[C@H]2O)[C@](C)(OC)C[C@@H](C)C(=O)[C@H](C)[C@@H](O)[C@]1(C)O`, the relative growth was 0.0351 (active).

Regarding `CC1C(NC(=O)C(=NOC(C)(C)C(=O)O)c2csc(N)n2)C(=O)N1S(=O)(=O)O` (centres undefined), the relative growth was 0.0499 (active).

On to `C[C@@H]1CCCCO[C@H](CN(C)Cc2ccc3c(c2)OCO3)[C@H](C)CN([C@@H](C)CO)C(=O)c2cc(NC(=O)NC3CCCCC3)ccc2O1`, for which the relative growth was 1.01 (inactive).

For `CN(c1ccc(N)cc1[N+](=O)[O-])S(C)(=O)=O`, the relative growth is 1.02 (inactive).

`CN1CCN(C(=O)C[C@H]2CC[C@@H]3[C@H](COC[C@H](O)CN3CC3CCCC3)O2)CC1`: the relative growth is 1 (inactive).

Turning to `O=c1[nH]c(=O)n([C@H]2C[C@H](O)[C@@H](CO)O2)cc1F`, the relative growth was 0.0339 (active).

As for `C[C@H](CO)N1C[C@H](C)[C@H](CN(C)C(=O)Nc2ccc(C(F)(F)F)cc2)Oc2ccc(NS(=O)(=O)c3ccc(F)cc3)cc2C1=O`, the relative growth was 0.994 (inactive).

Consider `C[C@H]1CC/C=C\[C@H]2O[C@@]34C=CCN(c5ccc6ccccc6c5)C(=O)[C@H]3N(CCO)C(=O)[C@@H]4[C@@H]2C(=O)O1`, for which the relative growth is 0.983 (inactive).

On to `COc1ccc([Si](C)(C)[C@H]2[C@H](CCOC(=O)NCCCCCC(=O)NO)O[C@]3(C(=O)N(Cc4cccc(N5CCCCC5=O)c4)c4ccccc43)[C@@H]2C)cc1`, for which the relative growth is 1.02 (inactive).

`NC(=O)[C@@H]1C(=O)C[C@@H]2C[C@@H]3Cc4cccc(O)c4C(=O)[C@@H]3C(=O)[C@]2(O)C1=O`: the relative growth is 0.164 (active).

As to `C[C@@H]1CN([C@H](C)CO)C(=O)c2cc(NC(=O)Nc3ccc(F)cc3)ccc2O[C@@H](C)CCCCO[C@H]1CN(C)C(=O)C1CCCCC1`, the relative growth was 1.01 (inactive).

Consider `CON=C(C(=O)N[C@@H]1C(=O)N2C(C(=O)OCOC(=O)C(C)(C)C)=C(C=Cc3scnc3C)CS[C@H]12)c1csc(N)n1`, for which the relative growth is 0.0386 (active).

With `NCCC(O)C(=O)NC1CC(N)C(OC2OC(CN)C(O)C(O)C2O)C(O)C1OC1OC(CO)C(O)C(N)C1O.O` (centres undefined), the relative growth is 0.0465 (active).

On to `C[C@@H]1CN([C@H](C)CO)C(=O)CCCn2cc(nn2)CO[C@@H]1CN(C)Cc1ccc2c(c1)OCCN2C`, for which the relative growth is 1.02 (inactive).
